# Calls of active or inactive are those of the source.
# Key:
# Albumin (Bos taurus) = Albumin (Bos taurus) (UniProt P02769); assay: bovine serum albumin binders on microarray, profiling panel, artefact control for SMM control protein annotation, biochemical, small-molecule microarray, Alexa647 label, 635/667 nm fluorescence (AID 1118); details: BSA-A647 binding, fluorescence 635 nm, higher = more signal;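 also: score merges 667 nm emission intensity and signal-to-noise per printed compound spot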
# [1] = small-molecule microarray binders of probe aXIP, primary screen, biochemical, NeuroSMM set, 635/667 nm fluorescence (AID 1119); details: higher = more signal, called active from +8 up or from −8 down;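 also: probe is the protein aXip251-270 applied at 1 µg/mL to compound-printed slides; binding of probe to printed compounds measured as 667 nm fluorescence plus signal to noise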
# [2] = small-molecule binders of probe aNOTCH3, primary screen, biochemical, small-molecule microarray, 635/667 nm fluorescence (AID 1120); details: higher = more signal;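 also: probe is a biotin-tagged antibody raised against NOTCH3 rather than NOTCH3 protein; score merges spot fluorescence near 667 nm with spot signal to noise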
# [3] = small-molecule binders of probe aNOTCH2, primary screen, biochemical, small-molecule microarray, 635/667 nm fluorescence (AID 1121); details: higher = more signal;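 also: score merges feature fluorescence read at 667 nm with its signal to noise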
# [4] = target: Carbonic anhydrase 2 (Homo sapiens) (UniProt P00918); assay: CAII small-molecule binders, profiling panel, biochemical, small-molecule microarray, Alexa647-labelled CAII (AID 1122); details: CAII-A647 binding fluorescence, higher = more signal
# [5] = COS7 lysate on small-molecule microarray, probe aHis, 635 nm (AID 1123); details: COS7 cell lysate, fluorescence, higher = more signal;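 also: z-score combines 667nm fluorescence intensity with signal-to-noise per printed compound spot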
# [6] = compound binding in COS7 lysate, probe aLAP1, primary screen, cell lysate, small-molecule microarray (AID 1124); details: probe aLAP1, fluorescence, higher = more signal;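 also: lysate comes from COS7 cells expressing LAP1 and is applied at 0.3 µg/mL; score merges spot fluorescence near 667 nm with signal-to-noise over triplicate slides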
# Sam68 (KHDRBS1) = assay: Sam68 small-molecule binders, primary screen, biochemical, small-molecule microarray, 635 nm fluorescence (AID 1125); details: small-molecule microarray binding, higher = more signal;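 also: score merges 667 nm channel intensity with signal to noise over triplicate slides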
# [7] = tested on: Chordin-like protein 2 (CHRDL2); assay: CHRDL2 small-molecule binders, primary screen, biochemical, small-molecule microarray, 635 nm fluorescence (AID 1126); details: small-molecule microarray binding, fluorescence 635 nm; higher = more signal;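 also: printed compound slides probed with Chrdl2 protein at 4 µg/mL for 1 h at 4 C; score merges 667 nm emission intensity with signal to noise over three replicate slides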
# [8] = target: Concanavalin-A (Canavalia ensiformis) (UniProt P02866); assay: ConA small-molecule binders, primary screen, artefact control for SMM control protein annotation, biochemical, small-molecule microarray, Alexa647 label, 635 nm (AID 1127); details: ConA-A647 binding fluorescence, higher = more signal;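 also: z combines 667 nm emission intensity with signal-to-noise across three replicate slides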
# Chain of Concanavalin-A (Canavalia ensiformis) (P02866 whole entry, looked up): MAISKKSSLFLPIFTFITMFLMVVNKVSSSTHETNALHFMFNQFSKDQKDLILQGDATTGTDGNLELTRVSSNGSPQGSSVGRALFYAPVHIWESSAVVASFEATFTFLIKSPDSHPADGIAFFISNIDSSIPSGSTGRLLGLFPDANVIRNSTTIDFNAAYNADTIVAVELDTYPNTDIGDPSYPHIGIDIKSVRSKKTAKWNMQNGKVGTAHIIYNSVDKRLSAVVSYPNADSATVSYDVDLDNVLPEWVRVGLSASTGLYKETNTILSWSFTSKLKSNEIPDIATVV
# [9] = anti-His antibody binders, primary screen, artefact control for SMM control protein annotation, biochemical, small-molecule microarray, 635 nm fluorescence (AID 1128); details: anti-His Alexa647 antibody binding, higher = more signal;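 also: score merges feature fluorescence with signal-to-noise for each printed compound spot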
# [10] = tested on: Human papillomavirus type 1a E7 protein (residues 1-88); assay: HPV1a E7 small-molecule binders, primary screen, biochemical, small-molecule microarray, residues 1-88, 635 nm (AID 1129); details: small-molecule microarray binding, fluorescence 635 nm; higher = more signal
# [11] = target: Focal adhesion kinase 1 (Homo sapiens) (UniProt Q05397); assay: small-molecule microarray binders of FAK, primary screen, biochemical, 635/667 nm fluorescence, BSA, DTT (AID 1130); details: PTK2 binding, 635 nm fluorescence, higher = more signal;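 also: composite of spot emission at 667 nm and signal to noise over triplicate slides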
# Chain of Focal adhesion kinase 1 (Homo sapiens) (Q05397 whole entry, looked up): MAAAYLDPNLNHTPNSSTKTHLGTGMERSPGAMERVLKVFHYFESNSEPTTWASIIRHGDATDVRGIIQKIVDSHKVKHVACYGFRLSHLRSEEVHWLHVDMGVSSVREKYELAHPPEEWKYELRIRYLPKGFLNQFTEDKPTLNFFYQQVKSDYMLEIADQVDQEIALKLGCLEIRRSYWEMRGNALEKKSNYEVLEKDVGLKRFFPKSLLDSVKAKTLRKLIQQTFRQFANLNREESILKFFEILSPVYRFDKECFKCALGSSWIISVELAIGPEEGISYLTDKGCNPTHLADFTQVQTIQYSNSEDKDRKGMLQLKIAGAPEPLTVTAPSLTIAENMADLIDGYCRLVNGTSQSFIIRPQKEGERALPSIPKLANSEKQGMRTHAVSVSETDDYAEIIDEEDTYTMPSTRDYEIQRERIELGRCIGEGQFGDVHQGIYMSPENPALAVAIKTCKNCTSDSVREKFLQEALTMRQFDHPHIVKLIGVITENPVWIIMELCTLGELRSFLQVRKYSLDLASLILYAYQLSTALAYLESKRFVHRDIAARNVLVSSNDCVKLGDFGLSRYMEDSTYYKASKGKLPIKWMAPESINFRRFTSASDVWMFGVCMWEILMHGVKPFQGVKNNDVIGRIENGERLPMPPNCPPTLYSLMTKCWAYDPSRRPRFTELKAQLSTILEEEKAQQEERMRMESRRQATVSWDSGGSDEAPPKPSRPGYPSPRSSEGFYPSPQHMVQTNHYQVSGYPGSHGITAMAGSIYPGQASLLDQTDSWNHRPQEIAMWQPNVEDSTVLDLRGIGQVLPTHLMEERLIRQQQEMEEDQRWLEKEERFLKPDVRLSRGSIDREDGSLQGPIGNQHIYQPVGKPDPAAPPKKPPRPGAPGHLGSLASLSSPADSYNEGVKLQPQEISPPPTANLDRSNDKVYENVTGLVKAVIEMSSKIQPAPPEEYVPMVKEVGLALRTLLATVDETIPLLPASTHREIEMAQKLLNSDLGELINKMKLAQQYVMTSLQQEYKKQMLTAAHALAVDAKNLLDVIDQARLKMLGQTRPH
# [12] = tested on: Fibrinogen (Alexa647-labelled); assay: fibrinogen binders on compound microarrays, profiling panel, artefact control for SMM control-protein annotation, biochemical, small-molecule microarray, 635/667 nm fluorescence (AID 1131); details: fibrinogen-A647 binding fluorescence, higher = more signal;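 also: z-score merges 667 nm fluorescence with per-spot signal-to-noise over triplicate slides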
# [13] = target: Follistatin (Homo sapiens) (UniProt P19883); assay: follistatin binders on small-molecule microarrays, primary screen, biochemical, small-molecule microarray, 635/667 nm fluorescence (AID 1132); details: FST binding, 635 nm fluorescence, higher = more signal
# Chain of Follistatin (Homo sapiens) (P19883 whole entry, looked up): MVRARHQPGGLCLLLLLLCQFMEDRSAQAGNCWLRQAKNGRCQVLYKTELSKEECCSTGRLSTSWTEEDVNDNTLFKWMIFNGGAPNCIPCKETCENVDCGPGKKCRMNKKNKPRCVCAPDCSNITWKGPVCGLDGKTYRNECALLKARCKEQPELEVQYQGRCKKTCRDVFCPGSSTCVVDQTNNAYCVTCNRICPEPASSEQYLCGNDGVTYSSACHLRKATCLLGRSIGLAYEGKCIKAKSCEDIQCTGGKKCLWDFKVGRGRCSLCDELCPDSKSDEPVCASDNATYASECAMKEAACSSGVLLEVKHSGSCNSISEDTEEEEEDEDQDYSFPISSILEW
# [14] = target: Fibroblast growth factor 2 (Homo sapiens) (UniProt P09038); assay: FGF2 binders on small-molecule microarrays, primary screen, biochemical, small-molecule microarray, 635/667 nm fluorescence (AID 1133); details: small-molecule microarray binding, FGF2, fluorescence 635/667; higher = more signal
# Chain of Fibroblast growth factor 2 (Homo sapiens) (P09038 whole entry, looked up): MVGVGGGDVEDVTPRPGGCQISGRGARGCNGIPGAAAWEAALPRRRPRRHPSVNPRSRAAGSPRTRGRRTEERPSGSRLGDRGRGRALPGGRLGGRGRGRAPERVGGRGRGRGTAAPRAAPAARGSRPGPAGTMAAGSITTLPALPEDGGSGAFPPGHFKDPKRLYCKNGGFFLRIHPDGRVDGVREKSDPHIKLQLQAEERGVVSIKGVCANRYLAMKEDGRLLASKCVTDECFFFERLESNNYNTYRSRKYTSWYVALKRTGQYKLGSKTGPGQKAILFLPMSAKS
# [15] = mitochondrial membrane potential change in A549 cells, profiling panel, cell-based, JC-1 fluorescence, basal, 24 h, 100 nL (AID 1138); details: higher = more signal;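 also: A549 lung adenocarcinoma cells under basal conditions with no added stimulus; test concentration not given here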
# Lefty1 = Lefty1 binders on small-molecule microarrays, primary screen, biochemical, small-molecule microarray, 635/667 nm fluorescence (AID 1139); details: small-molecule microarray binding, fluorescence 635/667; higher = more signal
# [16] = tested on: wheat germ agglutinin (Triticum aestivum), Alexa647-labelled; assay: wheat germ agglutinin binders on compound microarrays, profiling panel, artefact control for SMM control-protein annotation, biochemical, small-molecule microarray, 635/667 nm fluorescence (AID 1140); details: WGA-A647 binding, 635 nm fluorescence, higher = more signal;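 also: score merges 667 nm feature emission with signal to noise over triplicate slides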
# [17] = target: Luciferin 4-monooxygenase (Photinus pyralis) (UniProt P08659); assay: firefly luciferase enzyme inhibitors, primary screen, biochemical, luminescence, purified enzyme, 2006 set (AID 1141); details: SteadyGlo luminescence, 30 min, higher = more signal, called active from +8 up or from −8 down;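 also: cell-free assay with purified firefly luciferase at 100 ng per well in PBS; test concentration not given here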
# Chain of Luciferin 4-monooxygenase (Photinus pyralis) (P08659 whole entry, looked up): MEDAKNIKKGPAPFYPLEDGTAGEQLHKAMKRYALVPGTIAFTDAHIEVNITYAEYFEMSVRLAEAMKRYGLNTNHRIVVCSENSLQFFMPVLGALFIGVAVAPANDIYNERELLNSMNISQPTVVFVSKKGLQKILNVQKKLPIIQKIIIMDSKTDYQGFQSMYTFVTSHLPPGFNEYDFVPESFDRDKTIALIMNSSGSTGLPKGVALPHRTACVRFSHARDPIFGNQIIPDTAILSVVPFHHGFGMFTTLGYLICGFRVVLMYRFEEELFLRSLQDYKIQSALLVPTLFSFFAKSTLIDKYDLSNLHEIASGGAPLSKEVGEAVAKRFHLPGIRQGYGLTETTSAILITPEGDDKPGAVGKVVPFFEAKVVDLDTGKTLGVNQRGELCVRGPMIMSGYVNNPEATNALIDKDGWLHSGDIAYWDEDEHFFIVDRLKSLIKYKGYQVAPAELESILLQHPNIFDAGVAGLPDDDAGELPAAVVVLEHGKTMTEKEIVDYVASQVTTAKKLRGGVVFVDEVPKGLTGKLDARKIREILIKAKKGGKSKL
# Chain of Albumin (Bos taurus) (P02769 whole entry, looked up): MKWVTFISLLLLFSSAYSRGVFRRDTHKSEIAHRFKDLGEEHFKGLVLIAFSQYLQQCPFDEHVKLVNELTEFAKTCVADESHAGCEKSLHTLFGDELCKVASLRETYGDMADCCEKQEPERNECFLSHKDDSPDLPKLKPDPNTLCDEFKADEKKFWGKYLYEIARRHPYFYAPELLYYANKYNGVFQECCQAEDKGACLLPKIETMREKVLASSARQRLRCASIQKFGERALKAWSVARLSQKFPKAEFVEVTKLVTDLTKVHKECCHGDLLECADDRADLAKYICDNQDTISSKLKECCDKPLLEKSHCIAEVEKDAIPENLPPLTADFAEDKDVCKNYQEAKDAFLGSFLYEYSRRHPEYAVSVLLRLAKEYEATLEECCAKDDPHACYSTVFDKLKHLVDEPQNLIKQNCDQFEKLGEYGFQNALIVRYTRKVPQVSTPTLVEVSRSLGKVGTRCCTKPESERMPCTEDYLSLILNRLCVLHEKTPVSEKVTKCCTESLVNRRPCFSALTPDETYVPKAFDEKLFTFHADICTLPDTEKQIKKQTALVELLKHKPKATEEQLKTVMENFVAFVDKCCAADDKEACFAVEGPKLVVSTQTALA
SMILES,composite z-score (Albumin (Bos taurus)),composite Z-score [1],composite z-score [2],composite z-score [3],composite z-score [4],composite z-score [5],composite z-score [6],composite z-score (Sam68 (KHDRBS1)),composite z-score [7],composite z-score [8],composite z-score [9],composite z-score [10],composite z-score [11],composite z-score [12],composite z-score [13],composite z-score [14],z-score [15],composite z-score (Lefty1),composite z-score [16],z-score [17]
CCN1C(=O)[C@H]2[C@H]3[C@H](O)[C@H](O)CC(=NO[C@@H]4O[C@H](COC(C)=O)[C@@H](OC(C)=O)[C@H](OC(C)=O)[C@H]4OC(C)=O)[C@@H]3CC[C@H]2C1=O,0.646,0.581 (inactive),0.0479,-0.044,-0.0179,0.415,0.781,1.22,0.58,-0.441,-0.36,0.839,0.211,0.744,0.898,0.747,-0.282,1.6,0.696,1.15 (inactive)
CON(C)C(=O)c1nnc2c(n1)[nH]c1ccccc12,0.795,0.0617 (inactive),-0.0765,-0.167,0.464,0.128,1.02,0.129,0.493,0.293,0.459,0.607,0.137,0.471,0.545,0.635,-0.448,0.596,0.816,-2.33 (inactive)
CCOC(=O)CCN1C(=O)[C@H]2[C@H]3[C@H](O)[C@H](O)CC(=NOCC(C)C)[C@@H]3CC[C@H]2C1=O,-0.0235,0.544 (inactive),-0.0693,-0.186,-0.52,-0.934,-0.412,-0.0659,1.45,-1.16,-0.957,-0.263,-0.286,-0.586,0.91,1.14,-0.478,0.929,0.0456,0.826 (inactive)
CC(C)[C@@H](OCc1ccccc1)[C@H](C)C=NO[C@H](C)c1cn([C@@H]2COC[C@H]2O)nn1,0.378,-0.0641 (inactive),0.307,-0.156,-0.133,0.811,0.388,1.3,0.0507,0.584,0.0202,0.693,0.279,0.0524,0.229,0.422,-0.245,0.957,-0.0886,1.06 (inactive)
CON=C(C)CCN1CCCc2nc(C)c(C)cc21,-0.353,0.599 (inactive),0.0496,-0.0769,0.438,1.42,0.234,1.1,0.637,0.374,1.15,0.476,-0.0211,0.613,0.632,0.653,1.45,1.05,0.201,0.267 (inactive)
C[C@@H]1CC[C@H]2C(=O)OC(Cc3ccccc3)CN2[C@H]1c1ccc(Br)cc1 (stereo not given in full),0.525,-0.014 (inactive),-0.0362,-0.198,0.186,0.712,0.509,0.64,0.257,0.494,0.227,0.238,-0.0103,0.853,0.329,0.867,1.57,0.789,0.339,-0.679 (inactive)

# From PubChem BioAssay
